Reference: PubChem BioAssay AID1159580 (chemical genetic matrix, 2015)
In all, about 5,500 compounds went through this assay and about 2,000 (36%) were called active. Inconclusive results (about 18%) are left out. Cut-off read from the data, not from the text of the source: active = normalized growth mostly below about 0.91 (no sharp cut-off); inconclusive = no clear call, values can overlap the other calls; inactive = mostly above about 0.92. This is one part of the list.

Assay: chemical genetic growth profiling, strain panel (AID 1159580);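 note: tested at 20 µM; growth read once vehicle control cultures reached saturation at 30 °C; 1 = growth at the plate median or of vehicle wells; lower values mean less growth of the strain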
Conditions: S. cerevisiae deletion strains, growth OD
[1] = locus YAL040C, strain CLN3, active compounds read low
[2] = locus YCL061C, strain MRC1 (second series), active compounds read low
[3] = locus YDR150W, strain NUM1, active compounds read low
[4] = locus YDR363W, strain ESC2, active compounds read low
[5] = locus YER002W, strain NOP16, active compounds read low
[6] = locus YGR078C, strain PAC10, active compounds read low
[7] = locus YNL128W, strain TEP1, active compounds read low
[8] = locus YNL175C, strain NOP13, active compounds read low
[9] = locus YNL197C, strain WHI3, active compounds read low
[10] = locus YNL224C, strain SQS1, active compounds read low
[11] = locus YOR083W, strain WHI5 (second series), active compounds read low
[12] = locus YPL055C, strain LGE1, active compounds read low
[13] = locus YJR075W, strain HOC1, active compounds read low

Measured: normalized growth

CC(C)C[C@H](NC(=O)C1OC1C(=O)O)C(=O)NCCCCN=C(N)N (stereo not given in full)
inactive: locus YAL013W, strain DEP1, active compounds read low 1.01 | [1] 0.949 | [2] 0.993 | [3] 0.989 | [4] 1.01 | [5] 0.985 | [6] 0.988 | locus YGR229C, strain SMI1, active compounds read low 1.04 | locus YMR263W, strain SAP30, active compounds read low 0.997 | [7] 0.998 | [8] 0.984 | [9] 0.971 | [10] 1.01 | [11] 0.979 | [12] 1.02 | locus YPL241C, strain CIN2, active compounds read low 0.995

CC(=O)C(C)=O
inactive: [1] 1.01 | [2] 1.01 | [4] 1.03 | [5] 1 | [13] 1.02 | [8] 0.994 | [9] 1.03 | [10] 0.99 | [11] 1.02 | [12] 1.07

CC(=O)/C(C)=N\O
inactive: [1] 0.972 | [3] 0.972 | [4] 1.07 | [5] 0.994 | [6] 1 | [13] 0.987 | locus YMR307W, strain GAS1, active compounds read low 1.07 | [7] 0.983 | locus YNL153C, strain GIM3, active compounds read low 0.979 | [8] 0.978 | [9] 1 | [10] 1.01 | locus YNL322C, strain KRE1, active compounds read low 1 | [11] 0.986
